Data: PubChem BioAssay
For part of these data: Entries with a potency or affinity are not part of this list. The list shows a part of the results. Calls of active or inactive are those of the source. Unless noted, how the calls were made is not given here.

Assays:
[1] = molecular target: GTPase HRas (Homo sapiens) (UniProt P01112); assay: Ras wt fluorescent GTP loading blockade – biochemical, wildtype, multiplex bead flow cytometry, dose response (AID 1335;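 active means fitted half-maximal concentration within 10 nM to 100 µM, steepness 0.5 to 2, significant signal drop, low assay interference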); details: bead-based flow cytometry, Bodipy-GTP binding to GST-Ras; at 100 µM (top of the series) unless noted
[2] = system: Ras-related protein Rab-7a (dog), GTP binding; assay: blockers of fluorescent GTP binding to Rab7 – biochemical, wildtype, multiplex bead flow cytometry, dose response (AID 1336)
[3] = molecular target: Ras-related C3 botulinum toxin substrate 1 (Homo sapiens) (UniProt P63000); assay: inhibition of wildtype Rac1 nucleotide loading – biochemical, multiplex bead flow cytometry, dose response (AID 1340;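 active means dose curve with midpoint inside tested range, moderate steepness, plateau gap beyond fit error, low compound glow and bead-link interference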); details: GST-Rac1 beads, Bodipy-FL-GTP binding; at 100 µM (top of the series) unless noted
[4] = molecular target: GTPase HRas (Homo sapiens) (UniProt P01112); assay: blockade of GTP loading onto mutant Ras – biochemical, activated mutant, multiplex bead flow cytometry, dose response (AID 1341;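 active means dose-response curve with midpoint inside the tested range, moderate steepness, significant amplitude and little compound fluorescence or bead-attachment interference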;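 further: GST-tagged constitutively activated Ras mutant immobilized on beads and multiplexed with other GTPases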)
[5] = molecular target: Regulator of G-protein signaling 16 (Homo sapiens) (UniProt O15492); assay: small molecules altering RGS protein interactions with GNAO1 – biochemical, multiplexed beads, flow cytometry, RGS4/7/8/16/19, primary screen (AID 1504); details: multiplexed bead flow cytometry, measured here: RGS16 interaction, at 10 µM;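 further: fluorescently labeled Galpha-o bound to GDP with aluminium fluoride binding biotinylated RGS beads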
[6] = molecular target: Regulator of G-protein signaling 19 (Homo sapiens) (UniProt P49795); assay: as above; details: multiplexed bead flow cytometry, measured here: RGS19 interaction, at 10 µM
[7] = molecular target: Regulator of G-protein signaling 4 (Homo sapiens) + Guanine nucleotide-binding protein G(o) subunit alpha (Homo sapiens) (UniProt P49798+P09471); assay: as above; details: multiplexed bead flow cytometry, at 10 µM
[8] = molecular target: Regulator of G-protein signaling 7 (Homo sapiens) (UniProt P49802); assay: as above; details: multiplexed bead flow cytometry, measured here: RGS7 interaction, at 10 µM
[9] = molecular target: Regulator of G-protein signaling 8 (Homo sapiens) (UniProt P57771); assay: as above; details: multiplexed bead flow cytometry, measured here: RGS8 interaction, at 10 µM
[10] = interference with biotin-avidin bead interaction – biochemical, flow cytometry, bead-based, counter-screen for RGS protein interaction modulators (AID 1783;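 active means inhibition above 50%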;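 on inhibition: median green fluorescence of gated singlet beads compared with DMSO control wells; 0% = DMSO wells and 100% = complete loss of bead fluorescence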); details: streptavidin beads, fluorescein-biotin binding; at 10 µM, stronger effect = higher value
[11] = molecular target: Guanine nucleotide-binding protein G(o) subunit alpha (Homo sapiens) (UniProt P09471); assay: retest of RGS8-Galphao interaction hits – biochemical, multiplexed bead flow cytometry, single concentration, confirmation (AID 1836; in the data active means binding response below about 72% or above about 130%; inactive means in between;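 further: Galphao activated as GDP AlF4 complex before binding bead RGS8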); details: bead-based flow cytometry RGS8-Galphao binding, fluorescence; at 10 µM; actives lie on both sides
[12] = molecular target: Guanine nucleotide-binding protein G(o) subunit alpha (Homo sapiens) (UniProt P09471); assay: retest of RGS7-Galphao interaction hits – biochemical, multiplexed bead flow cytometry, single concentration, confirmation (AID 1837; in the data active means response below about 75% or above about 130%; inactive means in between;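 further: fluorescent Galphao activated with GDP and aluminum fluoride binding bead-coupled RGS7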); details: bead-based flow cytometry RGS7-Galphao binding; at 10 µM; actives lie on both sides
[13] = molecular target: Regulator of G-protein signaling 16 (Homo sapiens) + Guanine nucleotide-binding protein G(o) subunit alpha (Homo sapiens) (UniProt O15492+P09471); assay: RGS16 and Galphao interaction regulators – biochemical, single concentration, multiplexed bead flow cytometry, confirmation (AID 1838; in the data active means response below about 74% or above about 130%; inactive means in between;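 further: Galphao activated as the GDP aluminium fluoride complex binding bead-coupled RGS16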); details: bead-based flow cytometry, at 10 µM, actives lie on both sides
[14] = molecular target: Guanine nucleotide-binding protein G(o) subunit alpha (Homo sapiens) (UniProt P09471); assay: RGS4 and Galphao interaction regulators – biochemical, single concentration, multiplexed bead flow cytometry, confirmation (AID 1840; in the data active means binding response below about 74% or above about 130%; inactive means in between); details: at 10 µM, actives lie on both sides
[15] = molecular target: Guanine nucleotide-binding protein G(o) subunit alpha (Homo sapiens) + Regulator of G-protein signaling 19 (Homo sapiens) (UniProt P09471+P49795); assay: RGS19 interaction with Gαo, hit retest – biochemical, single point, multiplexed bead flow cytometry, confirmation (AID 1841; in the data active means response below about 50% or above about 160%; inactive means in between;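 further: 100% = no compound control and 0% = blank background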); details: bead-based flow cytometry RGS19-Galphao binding; at 10 µM; actives lie on both sides
Chain of Guanine nucleotide-binding protein G(o) subunit alpha (Homo sapiens) + Regulator of G-protein signaling 19 (Homo sapiens) (P09471 whole entry, looked up): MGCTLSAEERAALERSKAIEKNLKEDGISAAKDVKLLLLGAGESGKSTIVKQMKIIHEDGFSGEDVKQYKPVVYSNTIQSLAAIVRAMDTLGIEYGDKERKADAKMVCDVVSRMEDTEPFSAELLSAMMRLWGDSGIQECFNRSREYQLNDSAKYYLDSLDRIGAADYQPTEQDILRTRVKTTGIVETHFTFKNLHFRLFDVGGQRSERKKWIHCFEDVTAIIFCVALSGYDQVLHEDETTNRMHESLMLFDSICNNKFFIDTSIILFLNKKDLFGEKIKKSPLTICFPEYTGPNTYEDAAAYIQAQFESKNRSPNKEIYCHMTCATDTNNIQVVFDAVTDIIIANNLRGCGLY
Chain of Guanine nucleotide-binding protein G(o) subunit alpha (Homo sapiens) + Regulator of G-protein signaling 19 (Homo sapiens) (P49795 whole entry, looked up): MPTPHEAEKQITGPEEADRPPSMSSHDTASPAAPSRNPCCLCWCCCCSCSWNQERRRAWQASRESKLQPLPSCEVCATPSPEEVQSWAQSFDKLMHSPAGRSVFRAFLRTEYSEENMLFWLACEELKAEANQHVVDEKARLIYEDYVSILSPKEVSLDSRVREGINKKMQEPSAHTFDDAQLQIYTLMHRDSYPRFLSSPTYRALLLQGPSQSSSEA

Chain of Guanine nucleotide-binding protein G(o) subunit alpha (Homo sapiens) (P09471 whole entry, looked up): as the sequence (P09471 whole entry, looked up) above
Chain of Regulator of G-protein signaling 4 (Homo sapiens) + Guanine nucleotide-binding protein G(o) subunit alpha (Homo sapiens) (P09471 whole entry, looked up): as above
Chain of Regulator of G-protein signaling 4 (Homo sapiens) + Guanine nucleotide-binding protein G(o) subunit alpha (Homo sapiens) (P49798 whole entry, looked up): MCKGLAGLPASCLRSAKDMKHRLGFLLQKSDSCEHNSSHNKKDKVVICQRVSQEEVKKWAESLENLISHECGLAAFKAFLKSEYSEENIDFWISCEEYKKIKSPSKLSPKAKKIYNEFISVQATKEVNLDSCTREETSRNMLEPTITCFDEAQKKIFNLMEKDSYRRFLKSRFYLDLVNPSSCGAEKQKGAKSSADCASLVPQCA
Chain of Regulator of G-protein signaling 16 (Homo sapiens) + Guanine nucleotide-binding protein G(o) subunit alpha (Homo sapiens) (O15492 whole entry, looked up): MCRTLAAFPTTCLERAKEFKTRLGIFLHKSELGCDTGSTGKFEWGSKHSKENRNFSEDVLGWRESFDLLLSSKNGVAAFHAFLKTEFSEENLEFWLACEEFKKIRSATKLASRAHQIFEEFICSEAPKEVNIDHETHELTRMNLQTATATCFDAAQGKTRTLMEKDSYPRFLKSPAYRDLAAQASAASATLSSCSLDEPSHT
Chain of Regulator of G-protein signaling 16 (Homo sapiens) + Guanine nucleotide-binding protein G(o) subunit alpha (Homo sapiens) (P09471 whole entry, looked up): as the sequence (P09471 whole entry, looked up) above
Chain of GTPase HRas (Homo sapiens) (P01112 whole entry, looked up): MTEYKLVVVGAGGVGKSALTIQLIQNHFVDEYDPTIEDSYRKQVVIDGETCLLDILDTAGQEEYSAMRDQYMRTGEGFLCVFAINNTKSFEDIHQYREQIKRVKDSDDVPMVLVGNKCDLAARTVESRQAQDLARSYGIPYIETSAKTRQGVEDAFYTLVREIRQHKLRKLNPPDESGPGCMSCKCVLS

CC(=O)c1ccc(C#CC(=O)c2ccc([N+](=O)[O-])cc2)cc1
GTP binding, percent of control [1]: 204% | outcome [2]: inactive | GTP binding signal, raw median fluorescence (lower = inhibition) (MCF (arbitrary fluorescence units)) [3]: 55.9 | outcome [4]: inactive

CCCn1c(C)cc(C(=O)COC(=O)c2c(C)nn(-c3ccccc3)c2C)c1C
RGS16–Galpha-o binding response [5]: -33.9% | RGS19–Galpha-o binding response [6]: 99.6% | RGS4–Galpha-o binding response [7]: 76.2% (active) | RGS7–Galpha-o binding response [8]: 81.9% | RGS8–Galpha-o binding response [9]: 83.8% | inhibition [10]: 1.1% (inactive) | binding response (% of control) [11]: 105% (inactive) | response (percent of control binding) [12]: 104% (inactive) | response (% of control binding) [13]: 103% (inactive) | binding response (% of control) [14]: 104% (inactive) | response (percent of control binding) [15]: 110% (inactive)

Cc1ccc(OCC(O)CN2CCN(CC(O)COc3ccc(C)cc3Cl)CC2)c(Cl)c1 (stereo unspecified)
RGS16–Galpha-o binding response [5]: 367% | RGS19–Galpha-o binding response [6]: 114% | RGS4–Galpha-o binding response [7]: 139% (active) | RGS7–Galpha-o binding response [8]: 127% | RGS8–Galpha-o binding response [9]: 165%

CCOC(=O)c1c(NC(=O)N/N=C/c2ccccc2OCC)sc(C(C)=O)c1C
GTP binding signal, raw median fluorescence (lower = inhibition) (MCF (arbitrary fluorescence units)) [3]: 238

CC1(C)C=C2[C@H]3CC[C@@H]4[C@@]5(C)CCC(=O)C(C)(C)[C@@H]5CC[C@@]4(C)[C@]3(C)CC[C@@]2(C(=O)O)CC1
RGS16–Galpha-o binding response [5]: 267% | RGS19–Galpha-o binding response [6]: -110% | RGS4–Galpha-o binding response [7]: 119% (active) | RGS7–Galpha-o binding response [8]: 114% | RGS8–Galpha-o binding response [9]: 134% | inhibition [10]: 0.1% (inactive) | binding response (% of control) [11]: 107% (inactive) | response (percent of control binding) [12]: 81.6% (inactive) | response (% of control binding) [13]: 107% (inactive) | binding response (% of control) [14]: 94.2% (inactive) | response (percent of control binding) [15]: 68.7% (inactive)

O=C(Nc1ccc(-n2ccnc2P(=O)(O)c2ccccc2)cc1)c1ccccc1Br
RGS16–Galpha-o binding response [5]: 143% | RGS19–Galpha-o binding response [6]: 394% | RGS4–Galpha-o binding response [7]: 138% (active) | RGS7–Galpha-o binding response [8]: 152% | RGS8–Galpha-o binding response [9]: 105% | outcome [10]: inactive | binding response (% of control) [11]: 114% (inactive) | response (percent of control binding) [12]: 135% [activator] (active) | response (% of control binding) [13]: 118% (inactive) | binding response (% of control) [14]: 129% [activator] (active) | response (percent of control binding) [15]: 139% (inactive)

O=C(Nc1ccccc1)c1cc2ccccc2[nH]1
RGS16–Galpha-o binding response [5]: 13.8% | RGS19–Galpha-o binding response [6]: -785% | RGS4–Galpha-o binding response [7]: 90.3% (active) | RGS7–Galpha-o binding response [8]: 89.9% | RGS8–Galpha-o binding response [9]: 67.8% | inhibition [10]: 0.6% (inactive) | binding response (% of control) [11]: 105% (inactive) | response (percent of control binding) [12]: 103% (inactive) | response (% of control binding) [13]: 106% (inactive) | binding response (% of control) [14]: 106% (inactive) | response (percent of control binding) [15]: 99.5% (inactive)

O=C(O)/C=C/c1cn(Cc2ccccc2)nc1-c1cccs1
outcome [4]: inactive

CC(C)Cc1nc(Nc2ccc(S(=O)(=O)N3CCCC3)cc2)c2nnn(Cc3ccccc3)c2n1
RGS16–Galpha-o binding response [5]: 260% | RGS19–Galpha-o binding response [6]: 48.9% | RGS4–Galpha-o binding response [7]: 135% (active) | RGS7–Galpha-o binding response [8]: 137% | RGS8–Galpha-o binding response [9]: 141% | inhibition [10]: 1.3% (inactive) | binding response (% of control) [11]: 94.8% (inactive) | response (percent of control binding) [12]: 91.8% (inactive) | response (% of control binding) [13]: 91.9% (inactive) | binding response (% of control) [14]: 90.6% (inactive) | response (percent of control binding) [15]: 95.9% (inactive)
